TDP1 block: TDP1 (human) enzyme inhibition. Q9NUW8. recombinant TDP1, AlphaScreen DNA substrate cleavage. Potency, µM (top dose mostly 130 µM), most hits filed as inhibitors. 350,000 tested, 0.28% active. AID 485290; note: nearly all actives have a fitted effect of over 40% in size
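Signal: AlphaScreen proximity between streptavidin donor and anti-FITC acceptor beads on intact substrate. Reaction: Tdp1 1 nM, substrate 15 nM final, 5 min RT after 15 min compound preincubation.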
PLK1 PBD inh: blocks phosphopeptide binding to human PLK1 polo-box domain; P53350; Plk1 PBD binding of FITC phosphopeptide, fluorescence polarization; Potency, µM, usual class: inhibitors; 360,000 tested, 2.8% active; AID 720504; note: series mostly up to about 57 µM; nearly all actives have a fitted effect of over 65% in size
DT40 TDP1 CPT: growth inhibition of DT40 Tdp1-/-;hTDP1 cells with camptothecin (screen for TDP1 inhibitors); chicken DT40 Tdp1-/-;hTDP1 cells + 20 nM CPT, ATP luminescence, 48 h; Potency, µM (doses to about 46.2 µM), actives largely listed as inhibitors; 420,000 tested, 12% active; note: nearly all actives have a fitted effect of over 55% in size
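Cell growth measured by CellTiter-Glo luminescence after a minimum 48 h, 37 C compound exposure with 20 nM CPT in Tdp1-knockout DT40 cells stably expressing hTDP1, seeded 400/well; qHTS titration format.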
GCN5L2 inh: inhibitors of human GCN5L2 histone acetyltransferase; Q92830; GCN5L2 HAT assay, ThioGlo1 CoA-SH fluorescence; Potency, µM (titrated, usually from 58.9 µM), actives largely listed as inhibitors; 390,000 tested, 0.21% active; AID 504327
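qHTS, 1536-well. 20nM enzyme, pH 7.5 HEPES/EDTA/Tween-20 buffer; 15 min compound preinc., RT. Start: 75uM H3(1-25), 70uM AcCoA, 50uM ThioGlo1. Read Ex340/Em540 at t=0 (autofluorescence flag) and t=20 min.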
DT40 TDP1 no CPT: qHTS for Inhibitors of human tyrosyl-DNA phosphodiesterase 1 (TDP1): qHTS in cells in absence of CPT. DT40 Tdp1-/- hTDP1 cells, no CPT, ATP luminescence, 48 h. Potency, µM (top dose mostly 46.2 µM), actives largely listed as inhibitors. 420,000 tested, 15% active; note: nearly all actives have a fitted effect of over 55% in size
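Growth of hTDP1-complemented DT40 Tdp1-knockout cells is measured by ATP luminescence after at least 48 hr compound exposure at 37 °C, with DMSO substituting for the 20 nM CPT used in the parallel screen.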
VDR inhibitor: vitamin D3 receptor (human) inhibition. P11473. VDR-SRC2-3 peptide fluorescence polarization, 2 h. Potency, µM, most hits filed as inhibitors. 400,000 tested, 0.93% active. AID 504847
Target sequence (P11473 whole entry, looked up): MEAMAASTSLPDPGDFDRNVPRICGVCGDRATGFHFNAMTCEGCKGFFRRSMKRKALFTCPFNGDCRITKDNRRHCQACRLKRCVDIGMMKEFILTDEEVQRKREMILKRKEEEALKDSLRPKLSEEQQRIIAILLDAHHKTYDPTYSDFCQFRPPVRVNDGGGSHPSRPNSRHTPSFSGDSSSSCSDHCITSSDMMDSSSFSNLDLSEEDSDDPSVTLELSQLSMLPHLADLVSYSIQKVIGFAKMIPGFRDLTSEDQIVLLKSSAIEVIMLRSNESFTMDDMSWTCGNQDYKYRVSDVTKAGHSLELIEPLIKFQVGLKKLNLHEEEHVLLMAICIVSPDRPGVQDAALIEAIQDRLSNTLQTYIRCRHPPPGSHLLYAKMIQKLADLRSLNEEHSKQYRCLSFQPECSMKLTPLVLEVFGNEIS
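After 23 nl compound addition and a short centrifugation, plates sat for 2 hours at ambient temperature; polarization of fluorescence then indicated loss of VDR binding to peptide SRC2-3.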
Large screens that a line does not name were inactive; ! = not confirmed by another sample. Shown are actives, neighbours in structure and some others; about 18% of the full set was active somewhere. Calls come from the whole dose curve; as a rule, active = well fitted curve in the direction sought with a large enough effect; inconclusive = small, poorly fitted or top-dose-only effect, or another doubt; inactive = no such curve, though single readings can be large; an effect the other way counts as inactive or inconclusive.

CCOC(=O)CSc1nc(C2CC2)cc(-c2ccc(F)cc2)c1C#N	PLK1 PBD inh inconclusive, DT40 TDP1 CPT inconclusive
COc1cccc(NC(=O)C(Sc2nnc(-c3ccncc3)n2-c2ccc(Cl)cc2)c2ccccc2)c1 (stereo unspecified)	DT40 TDP1 CPT 16µM, DT40 TDP1 no CPT 21µM
COc1ccc(-c2csc(C(C)(O)c3ccc(F)c(F)c3)n2)cc1 (stereo unspecified)	DT40 TDP1 CPT inconclusive, DT40 TDP1 no CPT inconclusive (no result: TDP1 block, GCN5L2 inh, VDR inhibitor)
COCOCCn1cc(CN2CCS(=O)(=O)N(Cc3ccc(-c4ccc(Cl)nc4)cc3)C(C)C2=O)nn1 (stereo unspecified)	DT40 TDP1 no CPT inconclusive (no result: TDP1 block, GCN5L2 inh, VDR inhibitor)
CCNC(=O)c1c(NC(=O)c2nc(SC)ncc2Cl)sc2c1CCCC2	DT40 TDP1 no CPT inconclusive (no result: TDP1 block, PLK1 PBD inh, GCN5L2 inh, VDR inhibitor)
COC(=O)C1=C(C(=O)OC)SC(=C2C(=S)C(C)(C)N(C(=O)CC(C)C)c3ccccc32)S1	DT40 TDP1 CPT 25.9µM, DT40 TDP1 no CPT inconclusive, VDR inhibitor inconclusive
CCOC(=O)Nc1cccc(OCC(=O)Nc2ccc(OC)cc2OC)c1	DT40 TDP1 CPT inconclusive, DT40 TDP1 no CPT 9.2µM
Cc1c(Cl)cccc1NC(=O)Cc1cccs1	none
CCNC(=S)NNc1ccccc1	DT40 TDP1 CPT 3.26µM, DT40 TDP1 no CPT 5.17µM
O=C(NC1CCCCC1)C1CC(=O)N(Cc2ccccc2)C1 (stereo unspecified)	none
Cc1oc(C)c2c(=O)cc(-c3ccc4c(c3)OCO4)cc(OC(=O)c3ccccc3Cl)c12	DT40 TDP1 CPT 23µM, DT40 TDP1 no CPT inconclusive (no result: PLK1 PBD inh)
CC(=O)N1CCc2cc(S(=O)(=O)NCCC(=O)Nc3cc(C)cc(C)c3)ccc21	none
C[C@@H]1CN([C@H](C)CO)C(=O)CCCn2nncc2CO[C@H]1CN(C)Cc1cccc(O)c1	none (no result: TDP1 block, GCN5L2 inh, VDR inhibitor)
CCCCNC(=O)N1CCc2ccccc2C1	PLK1 PBD inh 29.9µM, VDR inhibitor inconclusive
CCOc1ccc(C(=O)c2cn(CC(=O)Nc3ccc(F)cc3)c3cc4c(cc3c2=O)OCO4)cc1	DT40 TDP1 CPT inconclusive, DT40 TDP1 no CPT inconclusive (no result: PLK1 PBD inh)
Cn1c(=O)c2[nH]c(-c3ccccc3)c(O)c2n(C)c1=O	PLK1 PBD inh 27µM, DT40 TDP1 CPT inconclusive, DT40 TDP1 no CPT inconclusive
CC(=O)Nc1ccc(C(=O)CN2C(=O)CSC2=O)cc1	none (no result: TDP1 block)
O=c1cc(C(F)(F)F)[nH]c2ccc(OC(F)(F)F)cc12	DT40 TDP1 CPT 21µM, DT40 TDP1 no CPT 13µM
Cc1ccccc1-c1ncc(CN2CCN(C3CCCC3)C(CCO)C2)cn1 (stereo unspecified)	none
CCc1ccc(S(=O)(=O)Nc2cccc(-c3ccc(N4CCC(C)CC4)nn3)c2)s1	DT40 TDP1 CPT inconclusive, DT40 TDP1 no CPT inconclusive (no result: PLK1 PBD inh)
COC(=O)CCC(=O)OC1(C)C(=O)C=C2C=C(c3ccsc3)OC=C2C1=O (stereo unspecified)	PLK1 PBD inh inconclusive (no result: GCN5L2 inh)
COc1ccc(-c2nc(CN3CCN(c4cc(C)nc(C)c4)CC3)c(C)o2)c2ccccc12	DT40 TDP1 no CPT inconclusive
COc1cc(OC)cc(-c2nc3nc(C)c(CCC(=O)NCC(OC)OC)c(C)n3n2)c1	none
Cc1ccc(-c2nc(NC(=O)CSc3ncn[nH]3)ns2)cc1	PLK1 PBD inh 7.5µM, DT40 TDP1 CPT inconclusive, DT40 TDP1 no CPT inconclusive, VDR inhibitor 14µM
CC(=O)Nc1ccc(S(=O)(=O)N2CCC(c3nc4c(nnn4Cc4ccccc4Cl)c(=O)[nH]3)CC2)cc1	none
CC(C)CCNC1c2ccccc2C(=O)N1Cc1ccccc1 (stereo unspecified)	DT40 TDP1 no CPT 23µM (no result: TDP1 block)
Cn1c(=O)c2cc(NC(=O)Nc3ccccc3)ccc2n1Cc1ccccc1	DT40 TDP1 CPT inconclusive, DT40 TDP1 no CPT inconclusive (no result: TDP1 block, GCN5L2 inh, VDR inhibitor)
O=C(CN1C(=O)/C(=C\c2cccc(Br)c2)Oc2ccccc21)NCCCN1CCOCC1	PLK1 PBD inh 27µM, DT40 TDP1 CPT inconclusive, DT40 TDP1 no CPT 18µM
Cc1cc(C)nc(NC(N)=NC2CCCCC2)n1	DT40 TDP1 CPT 14.6µM, DT40 TDP1 no CPT 11.6µM
